Read-out in experiment [1]: alkyl and aryl transferase (GSTA2), GSTA2 (gene 2939)
In words: CLD_GSTA2_48hr: CellzDirect (CLD) Gene Expression Assay for alkyl and aryl transferase (GSTA2) at 48 hours (AID 2283708).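 Further: active means mRNA induction above DMSO vehicle baseline.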 In short, it runs like this:
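GSTA2 mRNA quantified by qNPA chemiluminescence in human primary hepatocyte lysates after 48 h of daily fresh chemical dosing. Increases fitted against 0.2% DMSO vehicle baseline; cytotoxicity from morphology annotated yes/no.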

Read-out in experiment [2]: glucuronosyltransferase (UGT1A1), UGT1A1 (gene 54658)
Briefly: CLD_UGT1A1_48hr: CellzDirect (CLD) Gene Expression Assay for glucuronosyltransferase (UGT1A1) at 48 hours (AID 2283709).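 Further: actives increase expression relative to DMSO so potency refers to induction.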 In short, it runs like this:
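Quantitative nuclease protection assay (chemiluminescent) for UGT1A1 mRNA at 48 h in human hepatocyte cultures from two donors, redosed daily with fresh solutions. Induction fitted relative to 0.2% DMSO; phase-contrast morphology annotated cytotoxicity.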

A short description of experiment [3]: STM_H9_OrnithineISnorm_perc: Stemina devTOX quickPredict H9 human embryonic stem cell (hESC)-based Assay for Ornithine (ORN) Metabolite Biomarker, Normalized (AID 2283712; active means hit-call score of the fitted dose curve at least 0.9, where 1 is the maximum; inactive means score below 0.9;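 further: ornithine released into spent medium during last day measured by mass spectrometry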). In short, it runs like this: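 Ornithine secreted by H9 hESCs after 72h compound treatment (daily media/compound renewal) was quantified in final-day media by UPLC-HRMS. Values are isotope-standard-normalized, expressed relative to 0.1% DMSO, fitted in positive direction.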

The nature of experiment [4]: STM_H9_CystineISnorm_perc: Stemina devTOX quickPredict H9 human embryonic stem cell (hESC)-based Assay for Cystine (CYSS) Metabolite Biomarker, Normalized (AID 2283713; active means hit-call score of the fitted dose curve at least 0.9, where 1 is the maximum; inactive means score below 0.9). In short, it runs like this: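 Cells are held undifferentiated and treated for 72h, receiving fresh medium with compound every 24h. Cystine secreted during the final day is quantified by UPLC-HRMS against a labeled spike-in, then expressed relative to the DMSO vehicle median.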

Experiment [5] in a line: Tanguay_ZF_120hpf_ActivityScore_legacy: (Legacy) Oregon State University Tanguay Lab 120 Hour Post-fertilization zebrafish Assay Score for Activity (AID 2283742).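 On AC50: dechorionated Tropical 5D wild-type zebrafish embryos held singly per well.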 An outline of the steps: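 Binary scoring of mortality and morphology by brightfield at 24 and 120 hpf, summarised into one activity score from 18 components relative to DMSO. Wild-type Tropical 5D zebrafish, chorion removed at 4 hpf, static exposure 6–120 hpf, 28 °C.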

Experiment [6] can be described thus: ArunA_CellTiter_hNC: Viability Assessment in the ArunA Biomedical's Oris Neural Crest (hNC) Cell Migration Assay (AID 2283752). In short, it runs like this: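 Seed 60,000 hNC cells per well onto Matrigel in basal growth medium containing LIF and bFGF. Incubate 16 h at 37C. Replace with test medium containing chemical for 72 h, then assess viability by CellTiter Aqueous One.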

Experiment [7] can be described thus: ArunA_CellTiter_hNP: Viability Assessment in the ArunA Biomedical's Oris Neural Crest (hNC) Cell Migration Assay (AID 2283753). In short, it runs like this:
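Viability read with CellTiter 96 Aqueous One after 72 h chemical exposure of human hNP1 neuroprogenitors, which were plated on Matrigel in LIF/bFGF medium 16 h beforehand. Endpoint fitted in positive direction relative to DMSO.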

A short description of experiment [8]: ArunA_Migration_hNP: ArunA Biomedical's Oris Neuroprogenitor (hNP) Cell Migration Assay (AID 2283754). In short, it runs like this: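 Readout is calcein-AM fluorescence (ex494/em517) of cells migrating into the detection zone, relative to DMSO. hNP1 cells (H9-derived) grown on Matrigel behind stoppers 16 h, then stoppers pulled and chemical applied 72 h; cytochalasin D as control.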

Experiment [9] in a line: CEETOX_H295R_MTT_cell_viability: Viability Assessment in the CeeTox HT-H295R MTT Assay (AID 2283718; active means hit-call score of the fitted dose curve at least 0.9, where 1 is the maximum; inactive means score below 0.9;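 on AC50: curve fitted both ways so AC50 may mark viability loss or gain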). An outline of the steps:
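MTT reduction (0.5 mg/ml, 4 h at 37 C; absorbance at 570 and 650 nm) gave viability as background-corrected percent change versus controls. H295R cells had 48 h forskolin (10 uM) prestimulation, then 48 h chemical exposure at 0.1% DMSO.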

Read-out in experiment [10]: sulfotransferase (SULT2A), SULT2A1 (gene 6822)
In words: CLD_SULT2A_48hr: CellzDirect (CLD) Gene Expression Assay for sulfotransferase (SULT2A) at 48 hours (AID 2283710).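 Further: hits raise SULT2A1 transcript above the 0.2% DMSO vehicle baseline.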 An outline of the steps:
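SULT2A1 transcript measured by qNPA chemiluminescence in human primary hepatocyte cultures after 48 h, with fresh dosing solutions on two consecutive days; gain-of-signal fitting against 0.2% DMSO vehicle; cytotoxicity annotated from phase-contrast morphology.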

The structures appear in SMILES notation. Values joined by “and” are separate entries in the source; they are usually repeats but may differ in a detail not shown here. Identical values can stand only once. Records with an inconclusive call do not appear. More than one record can exist for a structure, and the calls need not agree. Active and inactive are the calls of the source. How the source made its calls, unless noted: active means hit-call score of the fitted dose curve at least 0.9, where 1 is the maximum; inconclusive means response in the unintended direction; inactive means score below 0.9.

By AC50 is commonly meant the concentration giving half of the maximal activity seen. Consider `CC(C)(C)c1ccc(CSc2cnn(C(C)(C)C)c(=O)c2Cl)cc1`, for which the molecule was classed as inactive in experiment [1], in [2], in experiment [6] and in [7]. Also, the AC50 in experiment [3] is 0.0663 µM (active); in [4] it was 0.171 µM (active); in [5], 40.3 µM (active); in experiment [8] it was 0.0196 µM (active).

Regarding `CCCC1COC(Cn2cncn2)(c2ccc(Cl)cc2Cl)O1` (stereo not given), the result in [1] and in experiment [9] was inactive. In addition, the AC50 in experiment [3] is 85.5 µM (active); in [4] it was 33.6 µM (active); in experiment [5], 42.8 µM (active).

`CN(C)C(=S)SSC(=S)N(C)C`: the outcome in experiment [1] was inactive. For the same molecule, the AC50 was 17.7 µM (active) in experiment [3], 14.5 µM (active) in [4] and 9.8 µM (active) in experiment [5].

Turning to `CCNc1nc(Cl)nc(NC(C)C)n1`, the result in experiment [1], in [9] and in experiment [5] was inactive. For the same molecule, the AC50 was 0.12 µM (active) in experiment [3] and 42.3 µM (active) in experiment [4].

For `CCON=C(CC)C1=C(O)CC(c2c(C)cc(C)cc2C)CC1=O` (stereo not given), the call in experiment [1], in experiment [3], in experiment [4], in experiment [9] and in experiment [5] was inactive.

Take `CNC(=O)ON=CC(C)(C)SC`: the result in experiment [1] and in experiment [2] was inactive. Moreover, in experiment [5], the AC50 is 0.00317 µM (active).

For `COC(=O)c1ccccc1C(=O)OC`, the outcome in experiment [1], in experiment [3], in experiment [4], in [9] and in experiment [5] was inactive.

Take `C=CC1(C)OC(=O)N(c2cc(Cl)cc(Cl)c2)C1=O` (stereo not given): the result in experiment [1], in experiment [3], in experiment [4], in experiment [9] and in [5] was inactive.

Turning to `C#CCOS(=O)OC1CCCCC1Oc1ccc(C(C)(C)C)cc1` (stereo not given), the call in [1] and in experiment [5] was inactive. For the same molecule, the concentration at half-maximal activity (AC50) was 3.33 µM (active) in experiment [3] and 2.42 µM (active) in experiment [4].

For the molecule `COc1nc(C)nc(NC(=O)NS(=O)(=O)c2ccccc2Cl)n1`, the outcome in experiment [1] was inactive.

On to `COP(N)(=O)SC` (stereo not given), for which the molecule was classed as inactive in experiment [1], in experiment [2] and in experiment [5].

For `CCCN(CCC)c1c([N+](=O)[O-])cc(S(N)(=O)=O)cc1[N+](=O)[O-]`, the outcome in experiment [1], in experiment [2] and in [5] was inactive.

For `COc1nc(C)nc(NC(=O)NS(=O)(=O)c2ccccc2CCC(F)(F)F)n1`, the call in [1] and in experiment [2] was inactive.

Take `CCc1nn(C)c(C(=O)NCc2ccc(C(C)(C)C)cc2)c1Cl`: the molecule was called inactive in [1]. For the same molecule, the results for the AC50 in experiment [3], in experiment [4] and in [5] were 1.84 µM (active), 1.82 µM (active) and 2.81 µM (active), respectively.

As to `OC(c1ccc(Cl)cc1)(c1cncnc1)c1ccccc1Cl` (stereo not given), the AC50 in [1] is 15.8 µM (active); in [3] it was 50 µM (active); in experiment [9], 77.2 µM (active). The molecule was classed as inactive in [2] and in experiment [5].

As to `CC1COC(Cn2cncn2)(c2ccc(Oc3ccc(Cl)cc3)cc2Cl)O1` (stereo not given), the molecule was called inactive in experiment [1] and in experiment [5]. For the same molecule, the half-maximal activity concentration (AC50) in [3] is 3.93 µM (active); in [4], 2.87 µM (active); in experiment [9], 0.0749 µM (active).

On to `CC(C)Oc1cc(-n2nc(C(C)(C)C)oc2=O)c(Cl)cc1Cl`, for which the molecule was classed as inactive in experiment [1], in experiment [9] and in [5]. The AC50 in experiment [10] was 2.92 µM (active).

With `CCOC(=O)C(Cl)Cc1cc(-n2nc(C)n(C(F)F)c2=O)c(F)cc1Cl` (stereo not given), in experiment [1], the molecule was classed as inactive. Moreover, the AC50 in experiment [9] is 0.0412 µM (active); in experiment [5], 2.02 µM (active).

As to `CO/C=C(/C(=O)OC)c1ccccc1Oc1cc(Oc2ccccc2C#N)ncn1`, the AC50 was 20 µM (active) in experiment [1]; 9.41 µM (active) and 2.03 µM (active) in [5]. In addition, the outcome in [3], in experiment [4] and in experiment [5] was inactive.

Consider `COc1cnc(OC)n2nc(NS(=O)(=O)c3c(OCC(F)F)cccc3C(F)(F)F)nc12`, for which the molecule was classed as inactive in experiment [1], in experiment [2] and in [5].

Regarding `COC(=O)N(OC)c1ccccc1COc1ccn(-c2ccc(Cl)cc2)n1`, the half-maximal activity concentration (AC50) in experiment [1] was 33.8 µM (active); in experiment [3], 0.85 µM (active); in experiment [4] it was 0.743 µM (active); in [5] it was 0.409 µM (active).

Turning to `CCCCOC(=O)c1ccccc1C(=O)OCCCC`, the molecule was called inactive in [1], in [9] and in experiment [5]. Moreover, the AC50 in [3] is 76.3 µM (active); in experiment [4], 50 µM (active).

With `CCCCNC(=O)n1c(NC(=O)OC)nc2ccccc21`, the call in experiment [1] and in experiment [5] was inactive. In addition, the AC50 is 6.13 µM (active) in experiment [3], 8.39 µM (active) in experiment [4] and 0.015 µM (active) in experiment [9].

Turning to `CCOC(=O)CC(SP(=S)(OC)OC)C(=O)OCC` (stereo not given), the molecule was called inactive in experiment [1] and in experiment [9]. Also, the AC50 in [3] was 76.9 µM (active); in [4], 86.9 µM (active); in experiment [5], 29.2 µM (active).

Take `N#Cc1nn(-c2c(Cl)cc(C(F)(F)F)cc2Cl)c(N)c1S(=O)C(F)(F)F` (stereo not given): the half-maximal activity concentration (AC50) was 4.25 µM (active) in experiment [1]; 35.5 µM (active) in experiment [3]; 88.7 µM (active) in [4]; 43.8 µM (active) in [6]; 36.8 µM (active) in experiment [7]; 50 µM (active) in experiment [8]. Also, in [5], the molecule was called inactive.

Regarding `C=CCC1=C(C)[C@@H](OC(=O)[C@@H]2[C@@H](C=C(C)C)C2(C)C)CC1=O`, the molecule was classed as inactive in experiment [1], in [3], in experiment [4], in [5], in experiment [7] and in [8]. Further, the concentration at half-maximal activity (AC50) in [6] is 0.992 µM (active).

Take `CCCCNC(=O)OCC#CI`: in [1], the call was inactive. Further, in [5], the AC50 was 15.8 µM (active).

Regarding `O=C(O)COc1nc(Cl)c(Cl)cc1Cl`, the result in experiment [2] and in [5] was inactive.

Take `COC(=O)C=C(C)OP(=O)(OC)OC`: the outcome in [1] and in [5] was inactive.

Turning to `O=C(O)c1nc(Cl)ccc1Cl`, the call in experiment [1] and in [5] was inactive.

Consider `N#Cc1cc(Br)c(O)c(Br)c1`, for which the outcome in experiment [1] was inactive. Further, in experiment [5], the AC50 was 23.8 µM (active).

These data come from PubChem BioAssay (EPA / NIEHS).
